Data: PubChem BioAssay (EPA / NIEHS)
Values joined by “and” are separate entries in the source; they are usually repeats but may differ in a detail not shown here. Equal values may be shown once. Active and inactive are the calls of the source. Rule for the calls: active = hit-call score of the fitted dose curve at least 0.9, where 1 is the maximum; inactive = score below 0.9.

These molecules were tested on Interleukin-8 (IL8), CXCL8 (gene 3576) (assay: BSK_hDFCGF_IL8: BioMAP Diversity Plus: hDFCGF Assay for Interleukin-8 (IL8) Biomarker Activity (AID 2283058)). Conditions: primary human foreskin fibroblasts; actives raise or lower the signal.
Experimental: BSK_hDFCGF is a cell-based, multiplexed-readout assay that uses foreskin fibroblast, a human skin primary cell, with measurements taken at 24 hours after chemical dosing in a 96-well plate.BSK_hDFCGF_IL8 is an assay component measured in the BSK_hDFCGF assay. It measures IL-8 antibody related to regulation of gene expression using ELISA technology.Data from the assay component BSK_hDFCGF_IL8 was analyzed into 1 assay endpoint. This assay endpoint, BSK_hDFCGF_IL8, was analyzed with bidirectional fitting relative to DMSO as the negative control and baseline of activity. Using a type of binding reporter, gain or loss-of-signal activity can be used to understand changes in the signaling as they relate to the gene CXCL8. Furthermore, this assay endpoint can be referred to as a primary readout, because this assay has produced multiple assay endpoints where this one serves a signaling function. To generalize the intended target to other relatable targets, this assay endpoint is annotated to the cytokine intended target family, where the subfamily is interleukins.
The levels of cell surface (or secreted, indicated by the prefix "s") biomarker endpoints were measured by ELISA. Overt cytotoxicity to cells in confluent adherent cultures (all systems other than the BT system) was assessed by measuring total protein levels using sulforhodamine B (SRB) staining in parallel cultures at the time of biomarker measurements, indicated as SRB endpoints. For proliferation assays for adherent cell types, individual cell types are cultured at sub-confluence and relative cell numbers quantified by SRB staining at time points optimized for each system (48 h: 3C and CASM3C systems; 72 h: BT and HDF3CGF systems; 96 h: SAg system). SRB was performed by staining cells with 0.1% SRB after fixation with 10% TCA and reading wells at 560 nm.Viability and proliferation of PBMC (T cells) was quantified by Alamar Blue reduction for the SAg and BT systems. For PBMC viability (referred to as PBMC Cytotoxicity within the assay endpoint names), cells were plated (75,000/well in a 96-well plate) and then chemical samples added for 1 h before addition of activators, SEB and TSST-1 (20 ng/mL final concentration each). Cells were incubated for 90 h. Then, Alamar Blue (20 uL/well) (Invitrogen, Cat DAL1100) was added for 6 h, and the plates were read with a fluorescence microplate reader at 546/580 nm (excitation/emission). For PBMC proliferation, cells were plated and activated as above but incubated for only 16 h prior to addition of Alamar Blue. Plates were read after 6 h.

SMILES	AC50	outcome
CC(C)(c1ccccc1)c1ccc(O)cc1	30.8 µM (active)	–
C=CC(N)=O	–	inactive
CN(C)c1nc(=O)n(C2CCCCC2)c(=O)n1C	–	inactive
Cc1ccccc1[N+](=O)[O-]	–	inactive
O=NN(c1ccccc1)c1ccccc1	–	inactive
Cc1cc2c3c(c1)C(c1ccccc1)=N[C@@H](NC(=O)c1ccncc1)C(=O)N3CC2	–	inactive
CCC(C)(c1ccc(O)cc1)c1ccc(O)cc1	–	inactive
COS(=O)(=O)OC	–	inactive
O=S(=O)(O)C(F)(F)C(F)(F)C(F)(F)C(F)(F)F	–	inactive
Cc1cccc([N+](=O)[O-])c1	–	inactive
Nn1cnnc1	–	inactive
N#Cc1ccc(N(CC(N)=O)CC(F)(F)F)cc1C(F)(F)F	–	inactive
CCNc1nc(NC(C)C)nc(SC)n1	–	inactive
CN(C)CCO	–	inactive
ClC(Cl)=C(c1ccc(Cl)cc1)c1ccc(Cl)cc1	30 µM (active)	–
C1CC2OC2CC1C1CO1 (stereo not given)	–	inactive
Clc1ccc(C(Cl)(Cl)Cl)cc1	–	inactive
NS(=O)(=O)C(F)(F)C(F)(F)C(F)(F)C(F)(F)C(F)(F)C(F)(F)C(F)(F)C(F)(F)F	37.5 µM (active) and 22.2 µM (active) and 34 µM (active)	–
ClC1=C(Cl)[C@]2(Cl)[C@@H]3[C@H]4C[C@H]([C@@H]5O[C@H]45)[C@@H]3[C@@]1(Cl)C2(Cl)Cl	–	inactive
Oc1ccc(C(c2ccc(O)cc2)(C(F)(F)F)C(F)(F)F)cc1	30.6 µM (active)	–

SMILES	AC50	outcome
CC(C)C(=O)OCC(C)(C)C(OC(=O)C(C)C)C(C)C (stereo not given)	–	inactive
CCCCCCCCOC(=O)c1ccccc1C(=O)OCCCCCCCC	–	inactive
CC(c1ccc(O)cc1)(c1ccc(O)cc1)c1ccc(O)cc1	36.6 µM (active)	–
CCOC(=O)C(O)(c1ccc(Cl)cc1)c1ccc(Cl)cc1	–	inactive
C[C@]12CCC(=O)C=C1CC[C@@H]1[C@@H]2CC[C@@]2(C)[C@H]1CC[C@]2(C)O	–	inactive
O=C(O)C(F)(F)C(F)(F)C(F)(F)C(F)(F)C(F)(F)C(F)(F)C(F)(F)C(F)(F)F	–	inactive
CO/C=C(/C(=O)OC)c1ccccc1COc1cccc(C(F)(F)F)n1	–	inactive
Clc1ccc(C(c2ccccc2Cl)C(Cl)(Cl)Cl)cc1 (stereo not given)	10.8 µM (active)	–
COc1ccc(O)c(C(C)(C)C)c1	–	inactive
Cc1cc(-c2ccc(N)c(C)c2)ccc1N	–	inactive
CCC(C)c1cc([N+](=O)[O-])cc([N+](=O)[O-])c1O (stereo not given)	–	inactive
C[C@]12CCC(=O)C=C1CC[C@@H]1[C@@H]2CC[C@]2(C)C(=O)CC[C@@H]12	–	inactive
Sc1ccccc1	–	inactive
CCOP(=S)(OCC)SCSC(C)(C)C	–	inactive
Cc1cccc(C)c1N	–	inactive
O=C(N[C@H]1CN2CCC1CC2)c1cc2ccoc2cn1	–	inactive
CCCCCCOC(=O)c1ccccc1C(=O)OCCCCCC	–	inactive
O=C(O)C(F)(F)C(F)(F)C(F)(F)C(F)(F)C(F)(F)C(F)(F)C(F)(F)C(F)(F)C(F)(F)F	36.9 µM (active) and 57.3 µM (active) and 55.1 µM (active)	–
O=C(NC(=O)c1cc(F)c(F)cc1Cl)Nc1cc(F)ccc1N1CCC(C(=O)O)CC1	–	inactive
Cc1cc(O)ccc1Cl	–	inactive
